# PINK1 expr mod: PINK1 expression modulation | PINK1 immunofluorescence, high-content cytometry, 24 h | hit rate 0.2% among 410,000 | Potency, µM (top dose mostly 76.6 µM), for the others: at the highest dose activation (PINK1 increase), usual class: activators; active means well fitted activation curve with a large enough effect; inconclusive means small, poorly fitted or top-dose-only effect; cell line not stated here; further: potency means the concentration at half of the fitted maximal effect; % of control where 0% means no effect; nearly all actives have a fitted effect of over 65% in size
#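 PINK1 protein, normally rapidly degraded, was detected by immunofluorescence after 24 hour compound treatment of a stable cell line. Titration data (5 concentrations) came from laser-scanning cytometry, with CCCP-treated wells as controls.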
# S2 tox: cell viability loss in ATXN counter-screen | S2 cells (HEK-293 line with an ATXN2-luciferase reporter) viability, CellTiter-Fluor protease fluorescence, 24 h | Potency, µM (doses to about 56.7 µM), most hits filed as cytotoxic | hit rate 0.49% among 400,000 | AID 651635; further: potency means the concentration at half of the fitted maximal effect; nearly all actives have a fitted effect of over 40% in size
# IL-1B inflam inh: inflammasome signaling inhibition, IL-1 beta readout. THP-1 LPS/ATP IL-1B secretion, AlphaLISA, 16 h; hits give low values. activity change, % at 57.5 µM. hit rate 4.7% among 360,000. AID 743279; in the data active means activity change below about -50%; inconclusive means mostly about -30% to -49%; further: on the % scale 0 is the no-effect control and ±100 the full control effect
#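 THP-1 cells pretreated 1 hr with compounds (up to 57.5 uM final), then stimulated with LPS (250 ng/mL final) plus ATP (1.25 mM final); secreted IL-1B measured by AlphaLISA after 16 hr, decreased signal indicating inhibition.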
# ATXN2 expr inh: reduces ATXN2 reporter expression in HEK-293 cells. HEK-293 ATXN2-luciferase reporter, luminescence, 24 h. hit rate 0.72% among 360,000. Potency, µM (highest dose often 57 µM), inactives show at the highest dose activity change, negative = inhibition, actives largely listed as inhibitors. AID 1745845; further: potency means the concentration at half of the fitted maximal effect; on the % scale 0 is the no-effect control and ±100 the full control effect; nearly all actives have a fitted effect of over 55% in size
#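 ATXN2-luciferase reporter cells (luciferase flanked by upstream and downstream ATXN2 gene portions) were treated 24 h at 37 °C with compounds at up to 57 uM. SteadyGlo luminescence gave expression; GF-AFC fluorescence gave viability.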
# MCF10A rereplic: induces DNA re-replication in MCF 10a normal breast cells; Potency, µM (top dose mostly 46.1 µM), for the others: at the top dose activity, positive = re-replication, actives largely listed as activators; AID 624296; hit rate 2.9% among 350,000; MCF 10A DNA re-replication, Hoechst nuclear intensity, 48 h; further: potency means the concentration at half of the fitted maximal effect; % of control where 0% means no effect; nearly all actives have a fitted effect of over 50% in size
# SW480 rereplic: induces DNA re-replication in SW480 colon adenocarcinoma cells; SW480 DNA re-replication, Hoechst DNA content imaging, 48 h; Potency, µM (series often up to 46.1 µM), for the others: at the highest dose re-replication activation, hits mostly activators; hit rate 1.8% among 340,000; further: potency means the concentration at half of the fitted maximal effect; % of control where 0% means no effect; nearly all actives have a fitted effect of over 55% in size
#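 Image-based read-out: total Hoechst fluorescence of nuclei (405 nm excitation, 500-530 nm emission), with hits raising the fraction of high-intensity nuclei. SW480 colon cells incubated 48 hr with compounds at 37 C.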
# Numbers without * were called inactive; i = inactive; ? = inconclusive; / = no result shown; [ ] = dose if it differs, or a comment. The list is not random: actives were taken first. Their share in the collection is about 7.1%. Unless noted, the call rests on the fitted dose curve; in most records, active means well fitted curve in the direction sought with a large enough effect; inconclusive means small, poorly fitted or top-dose-only effect, or another doubt; inactive means no such curve, though single readings can be large; an effect the other way counts as inactive or inconclusive.
SMILES,PINK1 expr mod,S2 tox,IL-1B inflam inh,ATXN2 expr inh,MCF10A rereplic,SW480 rereplic
C[C@H](NC(=O)c1nc[nH]c1C(=O)NCCCCCNC(=O)OC(C)(C)C)c1ccccc1,2%,?,2,-12%,19%,-6%
CCN(C(=O)Cc1ccccc1OC)c1nnc(-c2ccncc2)s1,-1%[38.3 µM],i,2,-10%,8%,-3%
O=C1C(=C(I)I)c2ccccc2-c2ccccc21,-7%,/,-101*,?,?,5.8µM*
O=C(c1ccccc1)c1ccc(Oc2ccc([N+](=O)[O-])cc2[N+](=O)[O-])cc1,1%,i,-95*,41%,12µM*,3.3µM*
CNC[C@@H](C)NC[C@@H](Cc1ccccc1)NCCc1ccccc1,2%,i,?,-22%,-35%,0.37µM*
O=C(CSC1=NCCN1)Nc1cccc([N+](=O)[O-])c1,2%,i,-67*,-19%,?,1%
COC(=O)[C@@H]1CCCN1Cc1ccc2c(c1)CN(Cc1cc(OC)c3c(c1)OCO3)CCO2,0%,i,/,/,/,/
O=C(Nc1ccccc1N1CCN(C(=O)c2ccc(Cl)cc2)CC1)c1cccc(F)c1,0%,i,-55*,-16%,3%,21%
COc1ccc(S(=O)(=O)N2CCN(Cc3ccccc3)CC2)cc1,0%[38.3 µM],i,-5,-9%,19%,-2%
O=C(NCc1ccco1)C1CCN(c2nc3ccccc3n2Cc2ccc(F)cc2)CC1,-1%,i,?,-10%,9%,1%
O=C(O)c1cccc(-n2nc(-c3ccc(Cl)c([N+](=O)[O-])c3)c3ccccc3c2=O)c1,1%,i,-69*,-4%,1%,-8%
CCCn1c(NCc2ccccc2NS(=O)(=O)c2ccc(C)cc2)nc2ccccc21,1%,i,11,-34%,10µM*,?
Cc1ccc(Cl)cc1NC(=O)c1cc2ccccc2cc1O,?,i,-90*,/,7.3µM*,?
Cc1ccccc1CNC(=O)CCCn1c(=O)c2cccn2c2ccccc21,0%,/,/,/,/,/
Cc1nn(-c2ccccc2)c(C)c1/C=N/NC(=O)c1cc(C(C)(C)C)[nH]n1,-1%,i,-26,1%,8%,-4%
COc1ccc(Cc2nnc(NC(=O)c3cccc([N+](=O)[O-])c3C)s2)cc1,1%[38.3 µM],i,17,-7%,29%,-9%
COc1ccc(S(=O)(=O)NC(=O)C2(C)CCN2C(=O)C(C)(C)c2ccccc2)cc1 (stereo unspecified),-1%,i,-6,5%,/,/
COC(=O)Nc1ccc(S(=O)(=O)NNC(=O)c2c(O)c3ccccc3[nH]c2=O)cc1,6%,?,18,?,21µM*,?
Cc1ccc(S(=O)(=O)Nc2ccccc2/C=N/c2nc3ccccc3n2C(C)C)cc1,18%,/,-4,-3%,21µM*,8%
CCCCCOc1ccc(Br)cc1CSC(=N)N,-1%,/,-97*,/,?,?
OCC1OC(n2ccc3c(NO)ncnc32)C(O)C1O (stereo unspecified),-7%,?,-102*,?,0.16µM*,?
CCCCN(CCN(CCCC)C(=O)N1CCOCC1)C(=O)N1CCOCC1,/,i,/,-14%,/,/
CCOC(=O)Cc1nnc(NC(=O)c2ccccc2OC)s1,0%,i,-14,6%,-2%,-4%
O=C(Nc1ccc(F)cc1)N1CCN(c2ccc3nnc(-c4ccc(F)cc4)n3n2)CC1,0%,?,-21,?,19%,6%
C=CC[C@H](CC(=O)N(CCO)Cc1ccccc1)C(=O)N[C@H](COC(=O)[C@@H](CC=C)Cc1ccc(F)cc1)Cc1ccccc1,6%,/,-56*,?,5%,17%
SMILES,PINK1 expr mod,S2 tox,IL-1B inflam inh,ATXN2 expr inh,MCF10A rereplic,SW480 rereplic
Cc1ccc(C)c(C(=O)CN2C(=O)c3ccccc3C2=O)c1,2%,i,-12,2%,4%,-13%
CCOC(=O)C(C)Sc1nc(=O)n2ccccc2n1 (stereo unspecified),0%,i,?,-13%,-4%,-3%
C[C@H](CN1CCCC1)C(=O)c1ccc(C(F)(F)F)cc1,/,i,/,1%,/,/
c1ccc(C[n+]2cccc3c4ccccc4ccc32)cc1,-1%,i,-60*,?,?,8%
N#CC(C#N)=C1C=CC=CN1/C(=C\c1ccco1)C(=O)c1ccc(Br)cc1,-1%,?,-106*,18µM*,3.3µM*,4.6µM*
COc1ccc(/C=C2\CN(Cc3ccccc3)C/C(=C\c3ccc(OC)c(O)c3)C2=O)cc1O,-1%,?,-99*,4µM*,?,3.7µM*
O=C(Nc1ccccn1)c1cccc(S(=O)(=O)N2CCCC2)c1,8%,i,12,-3%,0%,-1%
CC(=O)Oc1ccc(C23c4ccccc4C2(OC(C)=O)c2cc(OC(C)=O)ccc23)cc1 (stereo unspecified),0%,?,-93*,?,5.2µM*,18µM*
COc1cc(/C=N/NC(=O)Nc2cccc3nsnc23)cc(OC)c1OC,5%,/,-13,?,3.3µM*,?
CCOC(=O)c1ccc(NC(=O)CSc2c3c(nc4cc(Cl)ccc24)CCCC3)cc1,-2%,/,/,/,/,/
CC(=O)NS(=O)(=O)c1ccc(NC(=O)C(Sc2ccccc2)c2ccccc2)cc1 (stereo unspecified),2%,i,37,-16%,5%,-3%
O=C(c1cn(-c2ccccc2)nc1-c1cccs1)N1CCN(c2ccccc2)CC1,20%[38.3 µM],i,10,13%,6.5µM*,2.9µM*
c1ccc2c(c1)OC(CCCN1CCCCC1)c1ccccc1S2 (stereo unspecified),-2%,?,?,-24%,?,?
CCN1CCN(c2nc3c(S(=O)(=O)c4ccc(Br)cc4)nnn3c3ccsc23)CC1,0%,/,/,/,/,/
N#Cc1c(C(F)(F)F)cc(-c2cccs2)nc1SCC(=O)Nc1ccccc1F,7%,i,/,-3%,/,/
COc1cccc(CNS(=O)(=O)c2cc3[nH]c(=O)c(=O)[nH]c3cc2C)c1,3%,i,/,14%,/,/
Cc1ccccc1C(=O)Nc1ccc(C(=O)N/N=C/c2ccc(O)cc2)cc1,2%,i,-99*,-21%,?,-20%

# Screening data deposited in PubChem BioAssay by National Center for Advancing Translational Sciences (NCATS).
